Compounds with a hit are over-represented: about 7.4% of the library has one in this group of screens.
Rab9 promoter act: Rab9 promoter activation. Huh7 Rab9 promoter-luciferase reporter, luminescence, 24 h. Potency, µM (series often up to 9.22 µM), for the others: top-dose activation, negative = inhibition, actives largely listed as activators. 2.8% of 320,000 active. AID 485297; further: % of control where 0% means no effect; nearly all actives have a fitted effect of over 60% in size
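Huh7 cells stably carrying Rab9 promoter–luciferase reporter, plated 1500 cells/well, compound added after 2 h and incubated 24 h at 37 °C; luciferase luminescence then read after 10 min with detection reagent.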
SMN2 splice enh: increases expression of the SMN2 splice variant; HEK293 SMN2-luciferase splicing reporter, luminescence, 30-36 h; AID 1458; Potency, µM (highest dose often 46.1 µM), for inactives: at the top dose activity change, positive = activation, usual class: activators; 2.8% of 210,000 active; further: % of control where 0% means no effect; nearly all actives have a fitted effect of over 55% in size
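HEK293 cells carry an SMN2 minigene-luciferase reporter in which exon 7 inclusion puts luciferase in frame. Cells were seeded at 2000 cells/well, attached for 10-12 hours, then exposed to compounds for 30-36 hours at 37C before ONE-Glo luminescence.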
FLuc modulator: inhibits or activates purified firefly luciferase, miR-21 counter-screen; AID 588342; purified FLuc, Km substrates, luminescence inhibition; Potency, µM (highest dose often 57.5 µM), inactives show at the top dose activity change, negative = inhibition, usual class: inhibitors; 6.9% of 360,000 active;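 further: plate controls were vehicle for no effect and reference inhibitor for full effect; nearly all actives have a fitted effect of over 55% in size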
Target sequence (P08659 whole entry, looked up): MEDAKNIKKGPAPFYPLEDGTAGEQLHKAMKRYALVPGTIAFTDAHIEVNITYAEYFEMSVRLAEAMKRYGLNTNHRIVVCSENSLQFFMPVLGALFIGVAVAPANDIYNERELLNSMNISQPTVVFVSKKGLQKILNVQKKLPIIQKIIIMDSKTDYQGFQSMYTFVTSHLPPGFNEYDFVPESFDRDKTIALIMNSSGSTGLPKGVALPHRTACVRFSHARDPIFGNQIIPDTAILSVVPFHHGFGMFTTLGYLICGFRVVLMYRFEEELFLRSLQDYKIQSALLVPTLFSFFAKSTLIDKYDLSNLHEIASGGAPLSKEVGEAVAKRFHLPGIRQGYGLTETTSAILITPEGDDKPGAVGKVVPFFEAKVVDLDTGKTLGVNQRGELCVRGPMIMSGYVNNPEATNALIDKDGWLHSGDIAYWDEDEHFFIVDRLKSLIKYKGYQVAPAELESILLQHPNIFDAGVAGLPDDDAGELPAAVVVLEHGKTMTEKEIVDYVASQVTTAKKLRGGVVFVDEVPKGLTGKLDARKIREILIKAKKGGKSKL
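Purified P. pyralis luciferase (10nM final) with 10uM D-luciferin and 10uM ATP (Km levels) in 50mM Tris acetate pH 7.5, 10mM Mg acetate, 0.01% Tween-20, 0.05% BSA; qHTS 6-point titration, ~60 µM downward; luminescence read.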
ELG1 genotoxic: inducers of genotoxicity in HEK293T ELG1-luciferase cells | HEK293T ELG1-luciferase reporter, luminescence, 16 h | Potency, µM (doses to about 46 µM), for the others: at the highest dose activity change, positive = activation, usual class: activators | 1.3% of 330,000 active; further: % of control where 0% means no effect; nearly all actives have a fitted effect of over 60% in size
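Genotoxicity was scored as increased ELG1-luciferase reporter signal, measured by ONE-Glo luminescence (30 min, room temperature). Compound or vehicle exposure of the HEK293T reporter cells lasted 16 hr at 37°C.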
NPC1 prom act: NPC1 promoter activation | Potency, µM (highest dose often 9.22 µM), inactives show at the top dose activation, usual class: activators | Huh7 NPC1 promoter luciferase reporter, 24 h | 2.4% of 320,000 active; further: % of control where 0% means no effect; nearly all actives have a fitted effect of over 60% in size
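Huh7 reporter cells (NPC1 promoter driving luciferase) are dosed with compound for 24 h at 37 °C, 5% CO2; luciferase detection reagent is then added and luminescence measured after 10 min at ambient temperature.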
* = called active by the depositor; ? = inconclusive; · = not tested or not shown; [ ] = dose if it differs, or a comment. The call rests on the fitted dose curve; in most records, active means well fitted curve in the direction sought with a large enough effect; inconclusive means small, poorly fitted or top-dose-only effect, or another doubt; inactive means no such curve, though single readings can be large; an effect the other way counts as inactive or inconclusive. Potency means the concentration at half of the fitted maximal effect.

SMILES | Rab9 promoter act | SMN2 splice enh | FLuc modulator | ELG1 genotoxic | NPC1 prom act
O=C(CSc1cn(Cc2ccccc2)c2ccccc12)Nc1nccs1 | 2.5µM* | ? | 0.85µM* | 4.6µM* | 3.2µM*
COc1cccc(/C=C/C(=O)NNC(=O)c2ccncc2)c1OC | 8% | · | 21µM* | 5% | 5%
CCc1nnc(NS(=O)(=O)c2ccc(NC(=O)c3ccc(Br)cc3)cc2)s1 | 0% | · | 27µM* | 0% | -6%
CCOc1ccc(OCCCC(=O)O)cc1 | -3% | 1% | 2% | 1% | 1%
COc1cccc(C(=O)Nc2cccc(NC(=O)c3cccs3)c2)c1 | 0% | · | 21µM* | -2% | 1%
O=C(Nc1ccc2nc3n(c(=O)c2c1)CCCC3)c1ccccc1F | 27% | · | ? | 6% | 28%
CCc1cc2c(=O)[nH]c(CC(N)=O)nc2s1 | -6% | -7% | 2% | -2% | -2%
CCCN1C(=O)C2(C(C(=O)c3ccc(C)o3)=C(O)C(=O)N2CCCOC)c2ccccc21 (stereo unspecified) | 6% | · | -1% | 3% | -4%
C/C(=N\Nc1nc2ccccc2[nH]1)c1ccc(Cl)s1 | 17% | -3% | 11µM* | 2% | ?
Fc1ccc(NC(=S)Nc2cccnc2)cc1 | -2% | -9% | 3% | -8% | -2%
CCCN1CCC(=O)N([C@H](CSc2ccc(Br)cc2)c2ccccc2)CC1 | ? | · | 17µM* | 12% | 22%
CCOC(=O)c1ccc(NC(=O)C2CCCO2)cc1 (stereo unspecified) | 6.3µM* | 43% | ? | 27% | ?
O=C(Nc1ccc2c(c1)OCCO2)c1cccc(Cl)c1 | 2µM* | · | 3µM* | ? | 3.2µM*
Cc1cc2ncn(/N=C/c3cc(Br)ccc3O)c2cc1C | 2% | -1% | -2% | -2% | 10%
O=C(COc1ccccc1F)Nc1ccc2c(c1)OCCO2 | 3.2µM* | · | 6.7µM* | 10µM* | 1.8µM*
O=C(CSc1nnc(SCc2cccc3ccccc23)s1)Nc1ccc(C(=O)O)cc1 | -9% | 18% | 8.5µM* | 2% | -1%
COc1ccc(-c2c(C)nn(-c3ccccc3)c2N)cc1OC | 0% | ? | 5% | 18% | -4%
O=C(c1ccc2c(c1)OCO2)c1cn(Cc2ccc(Cl)cc2)c2ccc(F)cc2c1=O | · | ? | -2% | · | ·
COC(=O)c1ccc(N2OC3(C)C=CC2CC3)cc1 (stereo unspecified) | ? | ? | 21µM* | ? | 30%
CCCOC(=O)CSc1ncnc2sc3c(c12)CCC(C)C3 (stereo unspecified) | · | -1% | 8.5µM* | · | ·
Cc1ccccc1CSc1ccc(-c2cccs2)nn1 | · | · | 7.6µM* | · | ·
O=C1C2=C(Nc3ccccc3SC2c2ccco2)c2ccccc21 (stereo unspecified) | 13% | -2% | ? | 14% | 12%
O=C(NNC(=O)c1ccccc1OCc1ccc(F)cc1)c1ccccc1O | -37% | · | 27µM* | -2% | -28%
Cc1cc(C(=O)N/N=C/c2cccn2C)n[nH]1 | ? | ? | ? | 13% | 15%
Cc1ccc(COc2cccc3cc(-c4noc(-c5ccc(C)cc5)n4)c(=O)oc23)cc1 | · | 8% | 0% | · | ·
SMILES | Rab9 promoter act | SMN2 splice enh | FLuc modulator | ELG1 genotoxic | NPC1 prom act
Cc1ccc(-n2nc(C(=O)N3CCCCC3)c(=O)n(C)c2=O)cc1 | · | · | 1% | · | ·
Cc1ccccc1Cn1c(SCc2ccc(C(=O)N3CCCCC3)cc2)nc2ccncc21 | · | -64% | ? | · | ·
CC1CC(C)CN(C(=O)COC(=O)COc2ccccc2C#N)C1 (stereo unspecified) | -2% | · | 4% | -1% | -4%
NNC(=O)c1ccc(CSc2nc3ccccc3s2)cc1 | 16% | -3% | 17µM* | 7% | 1%
Nc1nnc(SCC(=O)c2ccc3ccccc3c2)s1 | 4µM* | ? | 19µM* | 12µM* | 4.5µM*
COc1ccc(C(=O)Nc2cccc(NC(=O)c3ccc(OC)c(OC)c3)n2)cc1OC | 7% | · | 8.5µM* | -3% | 2%
Oc1ccccc1/C=N/NC(=S)NC1CC2CCC1C2 (stereo unspecified) | 2.8µM* | · | 27µM* | 12% | 2µM*
O=C(Nc1cccc(CNCCc2c[nH]c3ccccc23)c1)c1ccccc1Cl | -2% | · | 0% | -4% | 3%
CCn1c2ccc(C)cc2c2nc3cc(C(=O)O)ccc3nc21 | ? | 14% | 27µM* | ? | 19%
O=C(Nc1ccccc1F)c1ccc(-c2cccc([N+](=O)[O-])c2)o1 | ? | · | 13µM* | ? | ?
COc1ccc(-c2[nH]c(-c3ccc4c(c3)OCO4)nc2-c2ccccc2)cc1 | -4% | -4% | ? | -10% | 1%
COC(=O)c1ccc(C(NC(=O)OCc2ccccc2)/C(F)=C/[C@@H](C)C(=O)N(C)Cc2cccnc2)cc1 (stereo partly specified) | · | -19% | · | · | ·
COC(=O)c1ccc(Nc2nc(-c3ccc(C)cc3)nc3ccccc23)cc1 | · | 6% | ? | · | ·
c1ccc(-n2nc3c(ccc4cnnc43)[nH]2)cc1 | 1.8µM* | ? | 7.6µM* | ? | 2.5µM*
CN(c1ccccc1)S(=O)(=O)c1ccc2c(c1)oc(=O)n2C | 5% | · | 0% | 1% | -5%
CCCN1C(=O)CC(c2ccco2)Sc2ccccc21 (stereo unspecified) | -6% | 3% | 0% | 8% | -2%
COc1cc(NC(=O)CCCNC(=O)Cn2cnc3sc(C)c(C)c3c2=O)cc(OC)c1OC | 5% | · | 0% | 6% | 0%
COc1ccccc1NC(=O)Nc1ccc2c(c1)nnn2C | 3.2µM* | ? | 12µM* | 13µM* | ?
COc1ccc(Nc2nc3ccccc3s2)cc1 | 1.4µM* | 10µM* | 5.4µM* | ? | 2.5µM*
Nc1cccc(CCc2nc3cc4ccccc4cc3[nH]2)c1 | 1.6µM* | 5.6µM* | 19µM* | 18µM* | 27%
CCC1CCCCN1C(=O)CSc1nnc(-c2cccc(Cl)c2)o1 (stereo unspecified) | 13% | ? | ? | 18µM* | 28%
Cc1ccc(CNC(=O)Nc2ccccc2)cc1 | 2.5µM* | 16µM* | 12µM* | 9.2µM* | ?
CNC(=O)NC(=O)C(C)OC(=O)c1c2c(nc3ccccc13)/C(=C/c1cccs1)CC2 (stereo unspecified) | -34% | ? | 6µM* | -17% | -32%
O=C(NCc1ccccc1)C12CC3CC(CC(C3)C1)C2 | 29% | -8% | -1% | -7% | -2%
Cc1ccc(N=Nc2ccc(O)c3ncccc23)cc1C | -9% | · | 11µM* | 10% | -18%
CC12CCC(=O)N1C(C(=O)N1CCN(S(=O)(=O)c3ccc(Br)cc3Cl)CC1)CS2 (stereo unspecified) | 3% | · | 5% | -4% | 1%

Assay outcomes: PubChem BioAssay, National Center for Advancing Translational Sciences (NCATS)
